PI5P4K alpha inh = qHTS for Inhibitors of phosphatidylinositol 5-phosphate 4-kinase (PI5P4K). Phosphatidylinositol 5-phosphate 4-kinase type-2 alpha (Homo sapiens), P48426. PI5P4Kalpha enzyme, ADP-Glo luminescence, 60 min; stronger effect = lower value. max response, %. 330,000 tested, 1.2% active. AID 652105, 2013; active means max response of -50% or lower; inconclusive means between -30% and -50%; inactive means -30% or higher; further: value at the top dose of about 77 µM
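qHTS, 1536-well: enzyme/substrate mix, compound by pin tool, 5 microM ATP final; RT 60 min; ADP-Glo reagents 1 (45 min) then 2 (30 min); luminescence.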
Pin1 inhibitor = qHTS Assay to Find Inhibitors of Pin1; Potency, µM (series often up to 115 µM), without a hit: at the highest dose activity, negative = inhibition, hits mostly inhibitors; AID 504891, 2011; Peptidyl-prolyl cis-trans isomerase NIMA-interacting 1 (Homo sapiens), Q13526; 390,000 tested, 0.009% active; Pin1 FP peptide displacement, HiFluor488, 10 min; active means well fitted inhibition curve with a large enough effect in the polarisation, with a control signal flat, not every such curve was filed as active; inconclusive means small, poorly fitted or top-dose-only effect, or effect the other way, or a change in a side signal; inactive means no such curve, though single readings can be large or run the other way; the % refers to the polarisation; further: potency means the concentration at half of the fitted maximal effect
Target sequence (Q13526 whole entry, looked up): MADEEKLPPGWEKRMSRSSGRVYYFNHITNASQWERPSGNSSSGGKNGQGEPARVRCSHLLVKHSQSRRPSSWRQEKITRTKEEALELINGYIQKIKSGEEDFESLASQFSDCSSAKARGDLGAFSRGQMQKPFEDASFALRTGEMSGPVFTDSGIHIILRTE
PI4K2A inh = qHTS for small molecular inhibitors of PI4K2A; purified PI4K2A, ADP-Glo luminescence, 1 h; stronger effect = lower value; activity change, negative = inhibition, % at 76.9 µM; 420,000 tested, 0.13% active; in the data active means activity change below about -50%; inconclusive means mostly about -30% to -49%;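 further: -100% = wells without enzyme as full effect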
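ADP-Glo luminescence measured ADP generated by PI4K2A enzyme (4 ug/mL before mixing) with 1.2 mM PI substrate (pre-mix) and 300 microM ATP (pre-mix). Tris pH7.5 buffer with MgCl2, Triton X-100; 1 h reaction at ambient temperature.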
Tb PFK block = qHTS Assay to Find Inhibitors of T. brucei phosphofructokinase; T. brucei PFK, ADP-Glo luminescence; Potency, µM (series often up to 57.5 µM), for the others: top-dose activity, negative = inhibition, most hits filed as inhibitors; 330,000 tested, 0.17% active; AID 485367, 2010;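 further: potency means the concentration at half of the fitted maximal effect; 0% = uninhibited 1x PFK enzyme wells and -100% = no-enzyme wells; nearly all actives have a fitted effect of over 60% in size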
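Luminescent ADP detection (ADP-Glo, two-step: ATP depletion then ADP-to-ATP conversion for luciferase) reported PFK activity after 45 min room-temperature reaction of 1.25 nM enzyme with 0.5 mM F6P and 0.1 mM ATP at pH 8.0.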
PGK inhibitor = qHTS Assay to Find Inhibitors of Phosphoglycerate Kinase; Phosphoglycerate kinase, glycosomal (Trypanosoma brucei brucei), P07378; PGK/GAPDH coupled, Kinase-Glo luminescence, 60 min; Potency, µM (series often up to 57.5 µM), for inactives: top-dose activity change, negative = inhibition, most hits filed as inhibitors; 380,000 tested, 0.043% active; AID 602233, 2012; further: potency means the concentration at half of the fitted maximal effect; nearly all actives have a fitted effect of over 60% in size
Target sequence (P07378 whole entry, looked up): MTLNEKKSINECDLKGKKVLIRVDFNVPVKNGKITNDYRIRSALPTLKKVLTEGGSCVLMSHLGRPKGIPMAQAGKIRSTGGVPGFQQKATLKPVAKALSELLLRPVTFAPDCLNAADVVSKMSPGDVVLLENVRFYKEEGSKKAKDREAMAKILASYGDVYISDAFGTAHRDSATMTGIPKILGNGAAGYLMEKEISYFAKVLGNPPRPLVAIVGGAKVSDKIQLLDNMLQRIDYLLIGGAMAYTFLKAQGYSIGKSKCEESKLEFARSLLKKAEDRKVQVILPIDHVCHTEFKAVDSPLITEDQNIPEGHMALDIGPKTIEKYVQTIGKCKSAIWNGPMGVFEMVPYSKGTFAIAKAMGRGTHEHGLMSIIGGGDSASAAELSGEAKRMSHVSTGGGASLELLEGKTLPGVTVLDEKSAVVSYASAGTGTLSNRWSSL
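Luminescent ATP detection (Kinase-Glo Plus) follows a 60-minute room-temperature incubation, with wells lacking PGK as controls. Buffer: 100 mM TEA (pH 7.6), 5 mM MgCl2, 0.01% Tween-20. Coupling enzyme GAPDH (100 nM final) supplies unstable 1,3-BPG in-well.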
Active calls of the source: *; i = inactive; ? = inconclusive; nt = no result shown; ! = not confirmed by another sample. The full list was thinned out, with hits kept by preference. Unless noted, the call rests on the fitted dose curve; in most records, active means well fitted curve in the direction sought with a large enough effect; inconclusive means small, poorly fitted or top-dose-only effect, or another doubt; inactive means no such curve, though single readings can be large; an effect the other way counts as inactive or inconclusive. Unless noted, on the % scale 0 is the no-effect control and ±100 the full control effect.

SMILES	PI5P4K alpha inh	Pin1 inhibitor	PI4K2A inh	Tb PFK block	PGK inhibitor
Cc1ccc(NP(=O)(Oc2ccccc2F)Oc2ccccc2F)cc1C	2	-18%	0	1%	7%
CCCCn1c(=O)c(C(=O)Nc2cnccn2)c(O)c2ccccc21	-9	-3%	5	1%	0%
O=C(N/N=C/c1c(O)n(CCc2ccc(F)cc2)c(=O)[nH]c1=O)c1ccccc1	-25	2%	2	0%	-2%
O=C1NC(=O)N(c2ccc(Cl)cc2)C(=O)/C1=C/c1coc2ccc(O)cc2c1=O	-58*	40%	-17	-12%	-4%
O=C(O)C1C2CCC(O2)C1C(=O)Nc1cccc(Br)c1 (configuration not stated)	0	-4%	-1	-12%	-5%
O=c1[nH]c(=S)[nH]c(O)c1N=Nc1ccc(SC(F)F)cc1	-57*	?	-13	0%	-4%
CN(C)[C@@H]1C(=O)C(C(N)=O)=C(O)[C@@]2(O)C(=O)C3=C(O)c4c(O)cccc4[C@@](C)(O)[C@H]3[C@H](O)[C@@H]12	-85*	?	-63*!	?	?
O=C(N/N=C/c1c(O)n(CCc2ccccc2)c(=O)[nH]c1=O)c1ccncc1	-77*	13%	-5	0%	i
COc1ccc(C2(C#N)CC[N+](C)(C)CC2)cc1	-8	-3%	-1	-1%	-7%
CSc1ncc(CN2CCCC(C(=O)c3sccc3C)C2)cn1 (configuration not stated)	2	5%	-2	1%	0%
Cc1cc(/C=C2\C(=O)NC(=O)N(c3cccc(Br)c3)C2=O)c(C)n1C	4	?	-16	2%	i
O=C(N/N=C/c1c(O)n(CCc2ccc(F)cc2)c(=O)[nH]c1=O)c1ccncc1	-65*	16%	1	-3%	-8%
CCCOc1ccc(C(=O)NC(=S)N2C[C@H]3C[C@H](C2)c2cccc(=O)n2C3)cc1	?	-9%	-1	-7%	-3%
Cc1ccccc1N1C(=O)NC(=O)/C(=C\c2ccc3c(c2)CCCN3Cc2ccccc2)C1=O	-65*	?	-19	-20%	-9%
Cc1ccc(C(c2nnnn2Cc2ccccc2)N2CC=C(c3ccc(F)cc3)CC2)cc1 (configuration not stated)	nt	5%	0	-1%	-9%
Cc1ccc2ccccc2c1NC(=O)CNC1CCCCC1	11	-1%	-3	-5%	2%
C[n+]1cc(P(=S)(c2ccccc2)c2ccccc2)n2ccccc21	nt	-3%	nt	nt	nt
O=C(N/N=C/c1c(O)n(CCc2ccccc2)c(=O)[nH]c1=O)c1ccccc1O	-75*	63%	2	0%	-10%
O=P(NS(=O)(=O)c1ccccc1)(Oc1ccccc1)Oc1ccccc1	nt	-14%	-2	0%	-3%
Cc1nn(Cc2ccccc2)c(C)c1C=C1C(=O)NC(=O)NC1=O	-28	12%	?	9%	1%
COc1ccc(/C=C2/C(=O)NC(=O)N(C3CCCCC3)C2=O)cc1CSc1ccccn1	nt	nt	nt	3%	nt
CCn1c(P(C)(=O)O)nc2ccccc21	-2	-2%	5	-1%	-6%
C=CCN1C(=O)NC(=O)/C(=C\c2ccc(-c3ccccc3[N+](=O)[O-])o2)C1=O	-53*	-3%	-19	24%	-1%
COc1ccc(N2C(=O)/C(=C/c3cccs3)C(=O)NC2=S)cc1	-96*	?	-23	3%	-3%
O=C(CN1C(=O)CCSc2ccccc21)N1CCC2(CC1)OCCO2	nt	0%	-3	-8%	-5%
SMILES	PI5P4K alpha inh	Pin1 inhibitor	PI4K2A inh	Tb PFK block	PGK inhibitor
Oc1cc2c(cc1O)[C@H]1c3ccccc3CN[C@@H]1CC2	nt	nt	nt	2.4µM*	nt
O=C(Nc1ccccc1)c1cc([N+](=O)[O-])ccc1N1CCNCC1	-7	-3%	2	-5%	-1%
Cn1cccc1/C=C1\C(=O)NC(=O)N(Cc2ccccc2Cl)C1=O	-69*	-12%	-12	1%	-12%
C=CCn1c(O)c(C(CC)=NC(C)c2ccccc2)c(=O)[nH]c1=O (configuration not stated)	-8	8%	-3	-4%	-3%
CCc1ccc(N2C(=O)NC(=O)/C(=C/c3cccn3CCOc3ccc(C(C)CC)cc3)C2=O)cc1 (configuration not stated)	-53*	?	-16	-1%	nt
Cc1cc(/C=C2\C(=O)NC(=O)N(c3cccc(F)c3)C2=O)c(C)n1-c1cc(C(=O)O)cc(C(=O)O)c1	-81*	?	-3	-13%	?
COC(=O)C1=C(c2cccc(OC)c2OC)C[C@@H]2CC[C@H]1N2C	-4	2%	-4	0%	-4%
COc1ccc(OC)c(-n2c(O)c(C=NCCN3CCNCC3)c(=O)[nH]c2=S)c1	6	3%	0	3%	-6%
Cc1ccc(OCCOc2cccc(C=C3C(=O)NC(=O)NC3=O)c2)cc1	-78*	?	-24	-1%	8%
COc1ccc(C=C2C(=O)NC(=S)NC2=O)cc1OC	-50*	-11%	-4	nt	-1%
CC(C)COc1ccc(Cc2c(O)[nH]c(=S)[nH]c2=O)cc1	-52*	4%	-1	-4%	1%
O=C1NC(=O)N(Cc2ccco2)C(=O)/C1=C\c1cccn1CCOc1ccc(Cl)cc1	-54*	-9%	?	-9%	-9%
O=C1NC(=S)N(c2ccccc2)C(=O)/C1=C/c1ccco1	-87*	?	?	?	7.9µM*
CC(Cc1ccccc1)NC(=O)Cc1ccc(N(C)C)cc1 (configuration not stated)	-4	3%	5	1%	-4%
O=c1c2ccccc2nc(-c2ccco2)n1-c1cccnc1	5	-6%	2	2%	i
CN(N=O)c1ccc(O)c(O)c1	nt	nt	-57*	nt	nt
Cc1cc(/C=C2/C(=O)NC(=O)N(Cc3ccco3)C2=O)c(C)n1-c1ccccc1	?	?	-13	-25%	-9%
CCOP(=O)(OCC)C(NS(=O)(=O)c1ccccc1)C(Cl)(Cl)Cl (configuration not stated)	8	3%	-6	11%	8%
